The values below come from PubChem BioAssay.

Activity calls are given as the source filed them. Unless noted, how the calls were made is not given here.

Assay [1] in a line: compounds binding Alexa647 anti-His antibody – biochemical, small-molecule microarray, 635 nm fluorescence, artefact control for SMM control protein annotation, primary screen (AID 1128).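 Further: score merges feature fluorescence with signal-to-noise for each printed compound spot.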 Conditions: higher = more signal.
Assay [2] has as its system Human papillomavirus type 1a E7 protein (residues 1-88). In words: HPV1a E7 small-molecule binders, primary screen, biochemical, small-molecule microarray, residues 1-88, 635 nm (AID 1129). The following applies: small-molecule microarray binding, fluorescence 635 nm; higher = more signal.
For assay [3], the target named is Focal adhesion kinase 1 (Homo sapiens) (UniProt Q05397). In words: PTK2 protein binding on printed compound slides – biochemical, small-molecule microarray, 635/667 nm fluorescence, BSA, DTT, primary screen (AID 1130).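 Further: composite of spot emission at 667 nm and signal to noise over triplicate slides.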 Conditions: 635 nm fluorescence, higher = more signal.
Assay [4] concerns Fibrinogen (Alexa647-labelled). Put plainly: Alexa647-fibrinogen binding to printed small molecules – biochemical, small-molecule microarray, 635/667 nm fluorescence, artefact control for SMM control-protein annotation, profiling panel (AID 1131).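 Further: z-score merges 667 nm fluorescence with per-spot signal-to-noise over triplicate slides.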 The following applies: fibrinogen-A647 binding fluorescence, higher = more signal.
Assay [5] deals with Follistatin (Homo sapiens) (UniProt P19883). In words: FST protein binding to printed compounds – biochemical, small-molecule microarray, 635/667 nm fluorescence, primary screen (AID 1132). The following applies: 635 nm fluorescence, higher = more signal.
Assay [6] deals with Fibroblast growth factor 2 (Homo sapiens) (UniProt P09038). Put plainly: basic fibroblast growth factor binding to printed compounds – biochemical, small-molecule microarray, 635/667 nm fluorescence, primary screen (AID 1133). Conditions: FGF2, fluorescence 635/667, higher = more signal.
The nature of assay [7]: JC-1 mitochondrial potential readout, lung cancer cells – cell-based, A549, JC-1 fluorescence, basal, 24 h, 100 nL, profiling panel (AID 1138).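 Further: A549 lung adenocarcinoma cells under basal conditions with no added stimulus; test concentration not given here.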 The following applies: higher = more signal.
For the next assay, the system named is Lefty1. In words: Lefty1 protein binding to printed compounds – biochemical, small-molecule microarray, 635/667 nm fluorescence, primary screen (AID 1139). The following applies: fluorescence 635/667, higher = more signal.
The subject of assay [8] is wheat germ agglutinin (Triticum aestivum), Alexa647-labelled. Put plainly: Alexa647-WGA lectin binding to printed small molecules – biochemical, small-molecule microarray, 635/667 nm fluorescence, artefact control for SMM control-protein annotation, profiling panel (AID 1140).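 Further: score merges 667 nm feature emission with signal to noise over triplicate slides.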 Conditions: WGA-A647 binding, 635 nm fluorescence, higher = more signal.
The target in assay [9] is Luciferin 4-monooxygenase (Photinus pyralis) (UniProt P08659). Put plainly: inhibition of purified Photinus pyralis luciferase – biochemical, luminescence, purified enzyme, 2006 set, primary screen (AID 1141).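 Further: cell-free assay with purified firefly luciferase at 100 ng per well in PBS; test concentration not given here.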 Conditions: purified firefly luciferase, SteadyGlo luminescence, 30 min; higher = more signal, called active from +8 up or from −8 down.
Assay [10] deals with Wnt5a (protein binding on small-molecule microarray). In words: small molecules binding Wnt5a protein – biophysical, small-molecule microarray, 635/667 nm fluorescence, primary screen (AID 1142).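 Further: fluorescence read at 667 nm with signal to noise per printed feature.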 Conditions: 635 nm fluorescence, higher = more signal.
Assay [11] in a line: ATP-based viability of Huh7 replicon cells – cell-based, CellTiter-Glo luminescence, basal, 48 h, cytotoxicity control for HCV replication inhibitor project, primary screen (AID 1143).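 Further: Huh7 hepatoma cells carrying a hepatitis C replication reporter with no stimulus; test concentration not given here.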 The following applies: higher = more signal, called active from +8 up or from −8 down. (In antiviral work, replicon cells carry a viral genome segment that copies itself.)
Assay [12] can be described thus: Pseudomonas biofilm growth suppression – PAO1 strain, BacTiter-Glo luminescence, LB-PBS, primary screen (AID 1144). The following applies: P. aeruginosa PAO1 biofilm, 12 h, higher = more signal.
Assay [13] can be described thus: basal CRE-LacZ reporter activity in PC12 – cell-based, unstimulated, primary screen (AID 1145). Conditions: no forskolin, luminescence, 4.5 h, higher = more signal, called active from +8 up or from −8 down.
The nature of assay [14]: forskolin-driven CRE-LacZ activity in PC12 – cell-based, CRE-LacZ reporter, forskolin-stimulated, primary screen (AID 1146).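 Further: PC12 cells with 6xCRE LacZ reporter stimulated by forskolin 10 µM; beta-galactosidase reporter signal reflecting CREB driven transcription.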 The following applies: luminescence, 4.5 h, higher = more signal, called active from +8 up or from −8 down.
The target of assay [15] is Streptavidin (Streptomyces avidinii) (UniProt P22629). In words: compounds binding control protein streptavidin – biophysical, small-molecule microarray, 635/667 nm fluorescence, artefact control for SMM compound annotation, primary screen (AID 1147).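 Further: signal reflects streptavidin binding to arrayed compounds as a control protein.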 The following applies: higher = more signal.
Assay [16] in a line: probe aInhba binding on compound microarray – biochemical, small-molecule microarray, 635/667 nm fluorescence, primary screen (AID 1148).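 Further: score merges 667nm spot fluorescence with signal-to-noise for antibody binding to printed compounds.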 The following applies: higher = more signal.
Assay [17] addresses Torsin-1A (Homo sapiens) (UniProt O14656). Put plainly: TOR1A wild-type binding on microarray – cell lysate, small-molecule microarray, lysate, 635/667 nm, primary screen (AID 1149). The following applies: COS7 hTOR1A-WT lysate, 635 nm fluorescence, higher = more signal.
For assay [18] the target is unchanged. In words: torsin A mutant lysate binding on microarrays – cell lysate, small-molecule microarray, COS7 lysate, 635/667 nm fluorescence, primary screen (AID 1150).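 Further: score pools 667 nm emission and signal to noise measuring lysate protein binding.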 Conditions: COS7 hTOR1A mutant lysate, 635 nm fluorescence, higher = more signal.
In assay [19] the test system is Sonic hedgehog protein (Shh). Put plainly: Sonic hedgehog microarray binding compounds – biochemical, small-molecule microarray, 635/667 nm fluorescence, primary screen (AID 1151).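 Further: Shh protein binding to compounds spotted on small-molecule microarray slides; score combines spot fluorescence intensity with signal-to-noise across triplicate slides.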 Conditions: 635 nm fluorescence, higher = more signal.

Sequence of Luciferin 4-monooxygenase (Photinus pyralis) (P08659 whole entry, looked up): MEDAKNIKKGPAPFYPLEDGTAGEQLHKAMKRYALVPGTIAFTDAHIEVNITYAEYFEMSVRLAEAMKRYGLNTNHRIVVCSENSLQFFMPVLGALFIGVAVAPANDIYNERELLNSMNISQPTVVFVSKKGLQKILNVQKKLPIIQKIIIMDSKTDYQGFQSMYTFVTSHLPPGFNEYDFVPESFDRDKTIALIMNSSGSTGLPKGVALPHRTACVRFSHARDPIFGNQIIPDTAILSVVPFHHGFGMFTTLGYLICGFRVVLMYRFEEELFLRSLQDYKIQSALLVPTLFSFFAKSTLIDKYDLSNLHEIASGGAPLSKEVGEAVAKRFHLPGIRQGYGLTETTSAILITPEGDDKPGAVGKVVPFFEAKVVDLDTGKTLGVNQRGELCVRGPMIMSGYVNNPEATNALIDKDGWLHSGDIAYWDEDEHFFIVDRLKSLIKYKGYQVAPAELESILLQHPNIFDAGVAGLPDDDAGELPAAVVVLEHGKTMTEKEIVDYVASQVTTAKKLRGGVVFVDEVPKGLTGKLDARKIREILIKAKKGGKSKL
Sequence of Focal adhesion kinase 1 (Homo sapiens) (Q05397 whole entry, looked up): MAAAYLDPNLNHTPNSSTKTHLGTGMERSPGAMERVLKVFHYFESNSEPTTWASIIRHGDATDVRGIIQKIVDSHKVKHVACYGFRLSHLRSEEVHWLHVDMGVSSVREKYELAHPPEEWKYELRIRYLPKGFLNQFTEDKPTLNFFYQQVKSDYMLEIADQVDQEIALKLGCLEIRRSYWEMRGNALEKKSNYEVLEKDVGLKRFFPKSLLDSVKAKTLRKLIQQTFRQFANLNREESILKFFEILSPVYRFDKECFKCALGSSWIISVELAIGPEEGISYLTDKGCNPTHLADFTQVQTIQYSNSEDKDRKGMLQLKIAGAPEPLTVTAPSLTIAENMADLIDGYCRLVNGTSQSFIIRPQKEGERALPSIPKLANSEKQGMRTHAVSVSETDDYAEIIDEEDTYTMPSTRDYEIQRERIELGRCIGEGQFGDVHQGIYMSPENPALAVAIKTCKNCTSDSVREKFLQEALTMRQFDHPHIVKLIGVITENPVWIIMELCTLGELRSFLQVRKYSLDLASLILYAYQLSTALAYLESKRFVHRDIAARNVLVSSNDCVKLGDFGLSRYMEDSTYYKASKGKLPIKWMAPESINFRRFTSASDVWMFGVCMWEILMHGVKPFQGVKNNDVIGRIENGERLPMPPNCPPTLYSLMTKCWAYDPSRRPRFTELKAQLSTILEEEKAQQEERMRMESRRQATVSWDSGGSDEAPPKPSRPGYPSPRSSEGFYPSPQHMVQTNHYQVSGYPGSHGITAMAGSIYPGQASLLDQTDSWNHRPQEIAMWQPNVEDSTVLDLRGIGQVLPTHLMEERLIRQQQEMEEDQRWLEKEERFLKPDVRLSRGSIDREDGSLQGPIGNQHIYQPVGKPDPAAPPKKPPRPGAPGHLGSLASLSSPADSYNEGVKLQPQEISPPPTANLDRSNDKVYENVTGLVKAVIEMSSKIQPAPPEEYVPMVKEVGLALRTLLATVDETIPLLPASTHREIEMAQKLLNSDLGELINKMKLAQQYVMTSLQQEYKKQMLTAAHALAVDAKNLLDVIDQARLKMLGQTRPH
Sequence of Follistatin (Homo sapiens) (P19883 whole entry, looked up): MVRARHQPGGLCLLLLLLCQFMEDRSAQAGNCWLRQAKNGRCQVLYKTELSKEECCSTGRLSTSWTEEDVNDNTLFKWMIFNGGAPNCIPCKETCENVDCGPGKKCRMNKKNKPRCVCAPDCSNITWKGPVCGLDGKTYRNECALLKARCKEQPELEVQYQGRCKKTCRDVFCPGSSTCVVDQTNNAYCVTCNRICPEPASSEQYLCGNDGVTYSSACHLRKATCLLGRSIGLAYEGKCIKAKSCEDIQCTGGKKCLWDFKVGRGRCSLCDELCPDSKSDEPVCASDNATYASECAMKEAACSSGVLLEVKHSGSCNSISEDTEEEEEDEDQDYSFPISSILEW
Sequence of Streptavidin (Streptomyces avidinii) (P22629 whole entry, looked up): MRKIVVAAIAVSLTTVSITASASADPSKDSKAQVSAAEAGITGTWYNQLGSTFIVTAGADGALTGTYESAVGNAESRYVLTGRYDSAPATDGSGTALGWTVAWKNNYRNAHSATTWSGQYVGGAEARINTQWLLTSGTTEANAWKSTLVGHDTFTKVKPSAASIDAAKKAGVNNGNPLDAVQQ
Sequence of Fibroblast growth factor 2 (Homo sapiens) (P09038 whole entry, looked up): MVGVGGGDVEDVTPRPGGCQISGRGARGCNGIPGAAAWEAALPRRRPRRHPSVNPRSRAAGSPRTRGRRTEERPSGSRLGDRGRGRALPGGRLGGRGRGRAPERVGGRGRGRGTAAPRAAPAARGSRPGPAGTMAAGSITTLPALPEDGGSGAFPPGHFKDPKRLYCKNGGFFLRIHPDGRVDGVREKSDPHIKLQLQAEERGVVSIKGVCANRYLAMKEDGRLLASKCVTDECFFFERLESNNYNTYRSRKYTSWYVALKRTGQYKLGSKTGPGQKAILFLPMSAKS
Sequence of Torsin-1A (Homo sapiens) (O14656 whole entry, looked up): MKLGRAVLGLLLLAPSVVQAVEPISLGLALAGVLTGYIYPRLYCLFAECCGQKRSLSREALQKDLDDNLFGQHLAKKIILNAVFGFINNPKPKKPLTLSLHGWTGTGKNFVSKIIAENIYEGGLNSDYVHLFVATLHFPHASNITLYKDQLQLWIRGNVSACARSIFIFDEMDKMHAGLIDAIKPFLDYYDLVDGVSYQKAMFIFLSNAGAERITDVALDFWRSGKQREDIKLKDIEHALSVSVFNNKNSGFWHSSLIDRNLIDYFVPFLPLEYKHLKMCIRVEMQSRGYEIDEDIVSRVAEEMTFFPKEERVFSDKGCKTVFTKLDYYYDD

Take `C[C@@]12COC[C@]13C=C(Br)[C@H](C2)[C@@]1(CO1)C3=O`: the composite z-score in [1] was 0.0359; in assay [2], -1.59; in assay [3], -0.306; in assay [4], -0.376; in assay [5] it was -0.222; in assay [6] it was -0.757. Further, the composite z-score with Lefty1 is -0.0487; in assay [8], -0.388; in [10], -0.329; in assay [15] it was -0.875; in [16], -0.0966; with Torsin-1A (Homo sapiens) [17] it was -1.76. In addition, the composite z-score in the assay with Torsin-1A (Homo sapiens) [18] is -0.55; in [19] it was -0.3. Besides, the z-score is 1.02 in [7]; 0.198 (inactive) in assay [9]; 0.603 (inactive) in assay [11]; 0.708 (inactive) in assay [12]; 0.769 (inactive) in assay [13]; 1.51 (inactive) in [14].
In the case of `COCCOC(=O)N1C(=O)[C@@]2(c3cc(C#CCC(C(=O)OC)C(=O)OC)ccc31)[C@H](C(=O)NC[C@H](O)c1ccccc1)[C@H]1C(=O)O[C@H](c3ccccc3)[C@H](c3ccccc3)N1[C@@H]2c1ccc(O)cc1`, the composite z-score in assay [1] was 2.58; in assay [2], 1.17; in assay [3], 0.983; in assay [4], -0.6; in assay [5] it was 0.22; in assay [6], 0.501. Further, the composite z-score with Lefty1 is 0.464; in [8] it was 1.02; in [10], 0.247; in [15], -0.003; in assay [16], -0.0509; in the assay with Torsin-1A (Homo sapiens) [17], -0.431. Also, the composite z-score with Torsin-1A (Homo sapiens) [18] came to 0.413; in [19], 0.863. The z-score is -0.464 in assay [7]; -0.296 (inactive) in [9]; -1.1 (inactive) in assay [11]; -0.766 (inactive) in assay [12]; -0.191 (inactive) in assay [13]; -0.221 (inactive) in [14].
`C=C(/C(=C/C[C@H](OC(=O)c1ccncc1)c1ccccc1OCCO)c1cnc2ccccc2c1)C(C)C`: the composite z-score in assay [1] came to 1.23; in assay [2], 1.22; in [3], 0.374; in assay [4] it was 0.958; in [5], 1.39; in [6], 1.42. The composite z-score in the assay with Lefty1 is 1.39; in assay [8], 0.846; in [10], 0.733; in assay [15], 1.81; in assay [16], 0.0471; in the assay with Torsin-1A (Homo sapiens) [17], 1.06. For the same compound, the composite z-score in the assay with Torsin-1A (Homo sapiens) [18] turned out to be 1.07; in assay [19] it was 2.01. The z-score in [7] is 0.707; in assay [9], -0.177 (inactive); in assay [11], -0.0956 (inactive); in [12], -0.91 (inactive); in [13], 2.52 (inactive); in assay [14], 1.5 (inactive).
With `CC(C)CNC(=O)[C@@]1(c2ccc([N+](=O)[O-])cc2)CC(=O)N(C2CCCCC2)[C@@H]1c1ccc(CO)cc1`, the composite z-score is 1.91 in [1]; 1.23 in assay [2]; -0.0282 in assay [3]; 0.583 in [4]; 0.536 in assay [5]; 1.04 in assay [6]. Moreover, the composite z-score in the assay on Lefty1 is -0.35; in assay [8] it was 0.29; in [10] it was 0.335; in assay [15] it was -0.0755; in [16] it was -0.153; with Torsin-1A (Homo sapiens) [17], 0.442. The composite z-score with Torsin-1A (Homo sapiens) [18] was 0.0881; in [19] it was -0.158. The z-score is 0.214 in assay [7]; -0.977 (inactive) in assay [9]; -2.21 (inactive) in assay [11]; 0.901 (inactive) in [12]; 0.585 (inactive) in assay [13]; 0.142 (inactive) in assay [14].
In the case of `CCCCNC(=O)c1ccc(C#C[Si](C(C)C)(C(C)C)C(C)C)c(OC(C)=O)c1`, the composite z-score in [1] turned out to be 0.823; in assay [2], 1.13; in assay [3], 0.124; in [4], 0.598; in [5], 1.15; in assay [6] it was 0.883. The composite z-score with Lefty1 is 1.01; in [8], 1.08; in [10], 0.268; in assay [15], 1.04; in assay [16], -0.187; with Torsin-1A (Homo sapiens) [17], 0.598. Besides, the composite z-score in the assay with Torsin-1A (Homo sapiens) [18] is 0.216; in assay [19], 1.74. Further, the z-score in assay [7] was -2.05; in assay [9] it was 0.683 (inactive); in assay [11] it was -0.915 (inactive); in assay [12], -0.084 (inactive); in assay [13] it was 0.223 (inactive); in assay [14], 0.184 (inactive).
